HT1080-NT tox = qHTS for induction of synthetic lethality in tumor cells producing 2HG: qHTS for the HT-1080-NT fibrosarcoma cell line. HT-1080-NT fibrosarcoma viability, CellTiter-Glo ATP luminescence, 48 h. Potency, µM (highest dose often 46.1 µM), for the others: top-dose activity, negative = less viability, actives largely listed as cytotoxic. 360,000 tested, 1.6% active;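 further: NT is the 2HG producing partner of a matched IDH1 knockdown line; potency means the concentration at half of the fitted maximal effect; 0% = DMSO-treated cells and -100% = media-only wells without cells; nearly all actives have a fitted effect of over 55% in size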
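Compounds were tested in concentration-response format on HT-1080-NT cells for 48 hours at 37 degrees C. Cell viability came from CellTiter-Glo luminescence; curves were classified by r2, response magnitude and activity.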
IL1B secr inh = qHTS for Inhibitors of Inflammasome Signaling: IL-1-beta AlphaLISA Primary Screen | THP-1 LPS/ATP IL-1B secretion, AlphaLISA, 16 h; active compounds read low | activity change, % at 57.5 µM | 360,000 tested, 4.7% active; in the data active means activity change below about -50%; inconclusive means mostly about -30% to -49%
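THP-1 cells pretreated 1 hr with compounds (up to 57.5 uM final), then stimulated with LPS (250 ng/mL final) plus ATP (1.25 mM final); secreted IL-1B measured by AlphaLISA after 16 hr, decreased signal indicating inhibition.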
HT1080 IDH1KD tx = qHTS for induction of synthetic lethality in tumor cells producing 2HG: qHTS for the HT-1080-IDH1KD cell line | HT-1080 IDH1 knockdown viability, ATP luminescence, 48 h | Potency, µM (series often up to 46.1 µM), for the others: top-dose activity, negative = toxicity, actives largely listed as cytotoxic | 360,000 tested, 2% active | AID 686971, 2013;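 further: potency means the concentration at half of the fitted maximal effect; 0% = DMSO wells and -100% = cell-free medium wells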
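% activity derives from luminescence (CellTiter-Glo), normalised to DMSO and no-cell wells. HT-1080-IDH1KD cells, 750/well, had 48 h compound exposure at 37 °C.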
DT40 TDP1 CPT = qHTS for Inhibitors of human tyrosyl-DNA phosphodiesterase 1 (TDP1): qHTS in cells in presence of CPT; chicken DT40 Tdp1-/-;hTDP1 cells + 20 nM CPT, ATP luminescence, 48 h; Potency, µM (titrated, usually from 46.2 µM), without a hit: top-dose activity change, negative = growth inhibition, usual class: inhibitors; 420,000 tested, 12% active; further: potency means the concentration at half of the fitted maximal effect; nearly all actives have a fitted effect of over 55% in size
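Chicken DT40 Tdp1-/- cells stably complemented with human TDP1 were seeded at 400 cells/well in medium containing 20 nM camptothecin, exposed to pin-transferred compounds, and grown at 37 °C for at least 48 hr. Viability was read as ATP luminescence.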
DT40 TDP1 no CPT = qHTS for Inhibitors of human tyrosyl-DNA phosphodiesterase 1 (TDP1): qHTS in cells in absence of CPT. DT40 Tdp1-/- hTDP1 cells, no CPT, ATP luminescence, 48 h. Potency, µM (top dose mostly 46.2 µM), inactives show top-dose activity change, negative = growth inhibition, hits mostly inhibitors. 420,000 tested, 15% active; further: potency means the concentration at half of the fitted maximal effect; nearly all actives have a fitted effect of over 55% in size
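Camptothecin absent (DMSO only). Human TDP1-complemented DT40 knockout cells, 400 cells/well, 37 °C for minimum 48 hr; ATP measured via CellTiter-Glo, 30 min dark incubation, luminescence.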
uPA generation = qHTS for Inhibitors of Cell Surface uPA Generation; cell surface uPA generation assay, qHTS; Potency, µM (top dose mostly 38.3 µM), for inactives: at the highest dose activity change, negative = inhibition, hits mostly inhibitors; 330,000 tested, 0.31% active; active means well fitted inhibition curve with a large enough effect; inconclusive means small, poorly fitted or top-dose-only effect; inactive means no such curve, though single readings can be large or run the other way; tested in mouse RAW 264.7 cells; further: potency means the concentration at half of the fitted maximal effect; nearly all actives have a fitted effect of over 55% in size
Numbers without * were called inactive; i = inactive; ? = inconclusive; nt = not tested or not shown; ! = not confirmed by another sample; [ ] = remark or other dose. Compounds with a hit are over-represented: about 19% of the library has one in this group of screens. Unless noted, the call rests on the fitted dose curve; in most records, active means well fitted curve in the direction sought with a large enough effect; inconclusive means small, poorly fitted or top-dose-only effect, or another doubt; inactive means no such curve, though single readings can be large; an effect the other way counts as inactive or inconclusive. Unless noted, on the % scale 0 is the no-effect control and ±100 the full control effect.

SMILES	HT1080-NT tox	IL1B secr inh	HT1080 IDH1KD tx	DT40 TDP1 CPT	DT40 TDP1 no CPT	uPA generation
Cc1cc2ccccc2n1CCNC(=O)c1cccc(Br)c1	nt	nt	nt	20.6µM*	11.6µM*	nt
O=C(NCc1ccco1)/C(=C\c1ccccc1)NC(=O)c1ccccc1	16.7%	-13.0	12.6%	-0.9%	5.5%	2.0%
Cc1cccc(C)c1OCC(=O)Nc1cccc(-c2nnc(-c3ccccc3)o2)c1	-3.2%	-3.2	-9.2%	18.4µM*	16.4µM*	-1.9%
COC(=O)/C=C1/S/C(=N/NC(=O)c2ccccc2OC)NC1=O	14.1%	17.8	20.0%	-23.4%	?	0.8%
CN(C)/C=C/C(=O)c1ccc2noc(-c3cccc(F)c3)c2c1	-7.8%	-17.7	0.0%	-25.6%	?	-15.6%
O=C(c1cccs1)N1CCCC(c2ccccc2)C1 (stereo not given)	0.0%	-14.9	-6.7%	-0.1%	18.4µM*	-3.3%
Cc1ccc(OCC(=O)Nc2cccc(-c3nnc(-c4ccccc4)o3)c2)cc1	-0.4%	-3.7	18.3%	16.4µM*	16.4µM*	0.8%
COc1cccc(-c2nc(CS(=O)(=O)CC(=O)NCCc3cc(OC)ccc3OC)c(C)o2)c1	-24.9%	-15.4	-19.4%	-22.2%	18.4µM*	0.3%
CSCC[C@H]1COC[C@@H](Cc2ccccc2)N1c1ccccc1	15.0%	33.2	5.4%	-29.1%	-27.0%	nt
O=C(CCl)N1N=C(c2cccs2)CC1c1ccco1 (stereo not given)	5.17µM*	-99.7*	4.11µM*	2.91µM*	2.91µM*	-10.0%
Cc1c(CN(C)C)c2c(n1C)C(=O)c1ccc(Br)cc1-2	?	nt	2.9%[9.24 µM]	?	?	-20.1%
CCN1C(=O)C(CC(=O)Nc2ccc(OC)cc2)N(CCc2ccc(F)cc2)C1=S (stereo not given)	?	-63.7*	?	20.6µM*	16.4µM*	18.0%
Cc1ccc(S(=O)(=O)N[C@H](C(=O)NCC2CCC(C(=O)O)CC2)C(C)C)cc1 (stereo not given in full)	-7.5%	4.7	12.7%	10.7%	0.9%	-7.5%
O=C(CC1NCCc2ccccc21)Nc1ccc(Oc2ccccc2)cc1 (stereo not given)	?	-153.0*	?	?	?	3.8%
CN(C(=O)c1ccc(NC(=O)Cc2cccc(NC(=O)C3CCN(C(=O)C4CCCC4)CC3)c2)cc1)C1CC1	-3.5%	-27.1	-3.5%	1.5%	?	?
CN(Cc1cccc(Cl)c1Cl)C(=O)CCNC(=O)c1ccco1	3.5%	-2.0	1.0%	-9.1%	-19.3%	7.0%
CC(C)(C)C(=O)OCOC(=O)C1N2C(=O)CC2S(=O)(=O)C1(C)C (stereo not given)	nt	nt	nt	5.2%	-1.7%	nt
CC(=O)N(c1nnc(-c2cccc(C)c2)s1)C1CCCC1	-0.4%	-12.6	21.4%	-2.2%	-5.5%	4.0%
COc1ccc(/C=N\NC(=O)c2ccccc2Br)cc1COc1ccccc1	?	-13.8	?	?	?	?
CC1CCCC(C)N1C(=O)COC(=O)CNC(=O)c1ccccc1 (stereo not given)	0.6%	-8.3	6.5%	-4.5%	-13.3%	-2.7%
CN1CCN(C(=O)c2ccc3c(c2)N(Cc2ccc(F)cc2)C(=O)c2ccccc2S3=O)CC1 (stereo not given)	6.4%	-14.3	-1.9%	3.2%	-24.3%	-2.6%
COCCN(CC(=O)Nc1cccc(C)c1C)C(=O)c1oc2c(Cl)cccc2c1C	-12.7%	21.5	-6.7%	?	?	-25.4%
CC(=O)Nc1ccc(NC(=O)C(C)OC(=O)CNS(=O)(=O)c2ccc(Br)cc2Cl)cc1 (stereo not given)	-0.7%	i	-3.5%	-12.6%	23.1µM*	-5.4%
COc1ccc(C(=O)N/N=C/c2ccc(OC)c(COc3c(F)c(F)cc(F)c3F)c2)cc1	-8.7%	54.5	-23.4%	?	0.9%	-5.4%
COc1ccc2c(c1OC)C(=O)N1c3ccccc3C(=O)N(Cc3ccco3)C21 (stereo not given)	nt	nt	nt	10µM*	20µM*	nt
SMILES	HT1080-NT tox	IL1B secr inh	HT1080 IDH1KD tx	DT40 TDP1 CPT	DT40 TDP1 no CPT	uPA generation
COc1ccc(NC(=O)N2C[C@H]3CON(C)[C@H]3C[C@H]2c2ccc(N3CCCCC3)cc2)cc1	6.1%	7.1	13.7%	-6.8%	2.3%	nt
CC(=O)Nc1cc(-c2ccc(CO)cc2)cn2c(-c3ccc(F)cc3)cnc12	-11.6%	?	0.0%	16.4µM*	16.4µM*	nt
O=C(Nc1cccc(F)c1)N1CCCC2(CCN(C(=O)c3ccco3)CC2)C1	nt	nt	nt	-121.0%	-20.0%	nt
O=c1cc(-c2ccc(O)cc2O)oc2ccccc12	nt	nt	nt	-4.7%	-16.4%	nt
COc1cc(CN2CCC(C(=O)NC(c3ccccc3)c3ccsc3)CC2)cc(OC)c1 (stereo not given)	?	-23.8	?	16.4µM*	20.6µM*	nt
CN(C)c1ccc(CNS(=O)(=O)c2csc(C(N)=O)c2)cc1	-0.8%	39.0	0.0%	23.1µM*	7.31µM*	2.9%
O=[N+]([O-])c1ccc(CSc2nc3ccccc3[nH]2)cc1	5.1%	-23.3	1.1%	?	29.1µM*	1.2%
Cc1ccc(-c2cc(C(=O)NCc3ccccn3)c3ccccc3n2)cc1C	?	-13.8	?	?	7.31µM*	-5.7%
Cc1c(Br)cccc1NC(=O)C1(C)CCN1CCc1ccccc1 (stereo not given)	-2.6%	7.3	-10.8%	?	?	nt
O=c1[nH]c(-c2ccccn2)nc2ccccc12	?	23.3	?	29.1µM*	16.4µM*	-16.3%
Cc1ccccc1N=C(N)Nc1ccccc1C	-9.0%	0.0	-1.9%	26.6µM*!	?	-1.5%
CCOC(=O)[C@]12CCCC=C1N(Cc1ccccc1)C(=O)[C@H](CC(=O)NCC1CCCCC1)C2	0.0%	?	-10.7%	?	?	nt
CCOC(=O)C1=C(COc2ccc(F)cc2Cl)NC(=O)NC1c1cc(C)ccc1C (stereo not given)	8.4%	6.8	14.1%	?	20.6µM*	11.9%
Cc1ccc(Cl)cc1N1CCN(Cc2nc3c(c(=O)[nH]c(=O)n3C)n2Cc2ccccc2F)CC1	?	?	?	?	23.1µM*	-29.7%
COc1ccc(Cl)cc1N(CC(=O)N1CCCC1)S(=O)(=O)c1ccc(C)cc1	10.3%	2.4	6.4%	?	?	4.5%
COCCn1c(C)cc(O)c(C(c2ccc(Cl)cc2)N2CCN(c3ccccc3)CC2)c1=O (stereo not given)	nt	nt	nt	-11.6%	-11.9%	nt
Nc1nc(SCc2ccccc2Cl)nc2nc3c(cc12)CCCC3	-0.5%	0.0	5.2%	?	-8.0%	-3.2%
CNC(=O)c1cc2cccc(OC)c2oc1=O	-5.0%	15.1	-1.1%	-7.1%	10.3%	-7.7%
CCn1c(=O)cc(SCC(=O)NCCc2ccc(Cl)cc2)c2ccccc21	nt	nt	nt	-6.6%	?	nt
COc1ccc2sc(N(CCN(C)C)C(=O)c3ccc4ccccc4c3)nc2c1	3.6%	-7.3	-2.6%	-24.6%	?	-0.8%

Compound activity from PubChem.
